From PubChem BioAssay (NCATS) come the findings set out here.

Records with an inconclusive call do not appear. Calls of active or inactive are those of the source. Calls come from the whole dose curve; as a rule, active = well fitted activation curve with a large enough effect; inconclusive = small, poorly fitted or top-dose-only effect; inactive = no such curve, though single readings can be large or run the other way.

Cellular tumor antigen p53 (Homo sapiens), sequence (P04637 whole entry, looked up): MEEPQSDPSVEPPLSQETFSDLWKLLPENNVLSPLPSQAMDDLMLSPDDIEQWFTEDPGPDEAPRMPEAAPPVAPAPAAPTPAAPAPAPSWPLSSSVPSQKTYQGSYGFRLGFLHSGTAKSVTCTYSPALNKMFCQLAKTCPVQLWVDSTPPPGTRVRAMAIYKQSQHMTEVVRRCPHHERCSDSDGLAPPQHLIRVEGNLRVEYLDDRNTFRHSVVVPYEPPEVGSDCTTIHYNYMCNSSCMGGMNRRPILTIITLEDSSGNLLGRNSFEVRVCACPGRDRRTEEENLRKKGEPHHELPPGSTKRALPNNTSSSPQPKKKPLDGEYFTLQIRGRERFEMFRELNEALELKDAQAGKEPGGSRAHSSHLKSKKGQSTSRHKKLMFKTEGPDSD

The target in this experiment is Cellular tumor antigen p53 (Homo sapiens) (UniProt P04637). Nature of the experiment: Primary qHTS for small molecule compounds that upregulate eGFP-tagged delta133p53alpha (in N-terminal) cells. (AID 2060322).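 Note: series mostly up to about 56 µM; 0% = DMSO vehicle and 100% = reference activator; nearly all actives have a fitted effect of over 75% in size.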 The conditions noted are these: NCI-H358 eGFP-delta133p53alpha fluorescence, 24 h; activation: stronger effect = higher value. The method, boiled down:
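NCI-H358 cells pre-induced 24 h with 10 ng/ml doxycycline to express N-terminal eGFP-delta133p53alpha, then dosed 24 h at 37C without doxycycline; fixed, Hoechst-stained, GFP intensity by laser scanning cytometry, normalized to DMSO (0%) and 57.5 uM 5-azacytidine (100%).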
Background: qHTS replaces the single test concentration by a dilution series.
Consider `CCC(=O)c1c(O)cc(O)cc1O`, for which the activation was -1.67% (inactive).
Then `NS(=O)(=O)c1ccc(N2CCCCS2(=O)=O)cc1`, with 7.34% (inactive); and `O=C1OC2(c3ccccc31)c1cc(I)c(O)c(I)c1Oc1c2cc(I)c(O)c1I`, with -36.8% (inactive).
